sdo1 growth = sdo1-depleted yeast growth rescue; S. cerevisiae sdo1-depleted JHY4D growth rescue, OD600 30 h; stronger effect = higher value; pdr5 snq2 efflux-pump mutant strain; z-score at 10 µM; 140,000 compounds, 0.21% hits; AID 817;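 active = z-score above 3 at both the 24 hr and the 30 hr optical density reads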;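 note: z-score against mean and SD of all compound wells on the same plate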
IL1B cytotox = HUVEC cytotoxicity counter-screen, IL-1B stimulated. HUVEC cell count loss, Hoechst imaging. cell count reduction, % at 2 µM. 94,000 compounds, 0.41% hits;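 active = cell count reduction more than 3 SD above the screen-wide mean, cut at about 70% in these data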;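 note: normalized per plate to untreated control cells as the no-loss baseline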
MRP-1 activ = activates MRP-1 | viability increase, % at 10 µM | H69AR cells + doxorubicin, viability rescue, CellTiter-Glo | 140,000 compounds, 0.61% hits;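 active = viability gain under doxorubicin at or above a set limit, the compound median plus 3 SD, cut at about 4.7% in these data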;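 note: MRP-1 overexpressing cells given doxorubicin 25 µM after compound pretreatment; 18-22 h compound pretreatment then 72 h with doxorubicin before readout; 0% = doxorubicin-only wells and 100% = vehicle-treated cells without doxorubicin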
MRP resist rev = reverses drug resistance mediated by MRP | H69AR cells + 2 uM doxorubicin, CellTiter-Glo, 72 h | differential viability (reversal), % at 10 µM | 85,000 compounds, 0.04% hits;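 active = viability drop by adding the cancer drug above about 55%, with treated viability meeting a 40% cutoff, limit read from the data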;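 note: viability without doxorubicin minus viability with 2 µM doxorubicin for each compound; larger differential means the compound sensitizes cells more to doxorubicin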
IL1B NFkB inh = blocks IL-1B driven NFkB nuclear translocation in HUVEC cells. inhibition, % at 2 µM. HUVEC IL-1B NFkB p65 nuclear translocation imaging. 94,000 compounds, 0.43% hits;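 active = inhibition above about 30% together with a positive call from visual inspection of the well image, limit read from the data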;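 note: nuclear over cytoplasmic p65 intensity ratio measured by imaging; 0% = IL-1B stimulated DMSO wells and 100% = unstimulated DMSO wells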
NFkB transloc pot = enhances IL-1B driven NFkB nuclear translocation; activation, % at 2 µM; AID 819; 94,000 compounds, 0.3% hits; HUVEC IL-1B NFkB p65 nuclear translocation imaging;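 active = activation above 40%, about the mean plus 3 SD, also judged a hit on visual image review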;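 note: percent activation is computed from the nuclear over cytoplasmic p65 intensity ratio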
* marks the source's active call; other numbers are inactive results; . = no result shown. The list is not random: actives were taken first. Their share in the collection is about 1.4%.

SMILES	sdo1 growth	IL1B cytotox	MRP-1 activ	MRP resist rev	IL1B NFkB inh	NFkB transloc pot
Cc1ccc(COc2cccc3c2CCN(Cc2ccc(F)cc2)C3=O)cc1	-0.34	.	5.0*	.	.	.
O=C(CCN1C(=O)/C(=C\c2ccccc2)SC1=S)NNC(=O)c1cccnc1	-1.2	.	8.8*	.	.	.
Cc1ccc(C)c(/C(O)=C2\C(=O)C(=O)N(CCCn3ccnc3)C2c2ccncc2)c1 (stereo not given)	-0.74	17	7.3*	-19	-5	5
O=C(Nc1ccc(-c2cn3ccsc3n2)cc1)C1CC1	1.3	-54	-3	-3	-17	17
COC(=O)Nc1ccc(S(=O)(=O)Nc2ccc(C)cc2)cc1	0.44	-7	0	.	-12	12
O=C1CC(=O)N(Cc2ccco2)C(=O)N1	0.81	.	-3	.	.	.
CC1CCc2c(sc3ncn4c(SCC(=O)NCc5ccco5)nnc4c23)C1 (stereo not given)	-0.46	-16	-2	-1	-169	169*
Cc1csc(NC(=O)CSc2nnc(-c3ccc(S(=O)(=O)N4CCCC4)cc3)o2)n1	-0.16	0	-1	-22	0	0
Cc1cccc(-n2c(SCC(=O)Nc3ncc(Cl)cc3Cl)nc3ccccc32)c1	-0.75	.	5.9*	.	.	.
OC(COc1ccccc1)CSc1ncn[nH]1 (stereo not given)	1.4	15	0	-10	2	-2
Cn1c(=O)c2c(nc(CN3CCN(c4ccccc4)CC3)n2Cc2ccccc2Cl)n(C)c1=O	-0.19	-24	-3	-37	5	-5
CCCCS(=O)(=O)/C=C\C1C2C=CC(C2)C1S(=O)(=O)CCCC (stereo not given)	1.5	5	-1	0	-4	3
CC(/C=C1\SC(=S)N(CCCC(=O)Nc2ccc(C(=O)O)cc2)C1=O)=C\c1ccccc1	-0.13	.	13*	.	.	.
Cc1ccc(CCNC(=O)NC(C)(C)C)cc1	-0.2	2	1	3	1	-1
COc1ccc(S(=O)(=O)Cc2ccc(C(=O)N3CCN(C4CCCCC4)CC3)o2)cc1	0.82	-1	-3	4	2	-2
Cc1cccc(OCC(=O)NNC(=O)C2CCCCC2C(=O)O)c1 (stereo not given)	0.47	.	0	.	.	.
COc1ccc(C2/C(=C(\O)c3ccc4c(c3)OCCO4)C(=O)C(=O)N2CCCN(C)C)cc1 (stereo not given)	-0.72	23	0	-13	-8	8
CC(=O)c1cc(F)c(N2CCN(C(=O)COc3ccc(F)cc3)CC2)cc1C	0.63	83*	-2	9	-16	16
CCCCc1nnc(NC(=O)CSc2nc(=O)cc(N)n2-c2cccc(C)c2)s1	-1.2	-7	6.0*	-7	-5	5
COc1ccc(CN(C)C2CCCCC2)c(C)c1C	0.96	.	-1	6	.	.
O=C(NCN1CCCCC1)c1cnccn1	0.59	90*	1	10	-12	12
CCC(C)(CC(=O)N(C)CCC#N)c1ccccc1 (stereo not given)	0.56	84*	-2	3	26	-26
S=c1[nH]nc(COc2ccc(Cl)cc2)o1	0.98	.	4.9*	6	.	.
COC(=O)C1C(=O)c2c([nH]c(C(=O)OC3CCCCC3)c2C)CC1C (stereo not given)	-0.36	.	5.2*	2	.	.
CCCCn1c(-c2ccccc2)nc2c(=O)n(C)c(=O)[nH]c21	0.06	-3	-3	-15	-1	1
SMILES	sdo1 growth	IL1B cytotox	MRP-1 activ	MRP resist rev	IL1B NFkB inh	NFkB transloc pot
CNC(=S)Nc1ccc(C23CC4CC(CC(C4)C2)C3)cc1	-2.3	.	5.2*	.	.	.
Cn1c(CCNC(=O)c2cccs2)nnc1SCC(=O)Nc1nc(-c2ccccc2)cs1	-0.39	0	-1	10	-1	1
Cc1cc(C)n2nc(C(=O)Nc3nnc(C4CC4)s3)nc2n1	0.31	13	5.2*	8	-1	1
Cc1nn2c(N3CCN(C4CCCC4)CC3)cc(C(C)(C)C)nc2c1-c1ccccc1	-1.9	82*	-1	-4	-6	6
CCCc1cc(=O)oc2cc(C)cc(OCC(=O)O)c12	-0.25	-1	-1	16	-13	13
COc1ccc(C(=O)CC(Nc2ccc([N+](=O)[O-])cc2)c2ccc(Cl)cc2)cc1 (stereo not given)	0.03	-20	-2	.	-10	10
Cc1ccc(C=Nc2ccc(N(C)C)cc2)o1	-0.06	4	-2	65*	-9	9
CC(C)COc1ccc(/C(O)=C2/C(=O)C(=O)N(CCN(C)C)C2c2ccncc2)cc1 (stereo not given)	-0.1	-1	-1	4	-2	2
Cc1cccc(NC(=O)CCC(=O)N/N=C/c2cc([N+](=O)[O-])ccc2O)c1	0.65	.	4.9*	.	.	.
CCC1CCCCN1C(=S)NC1CCCCC1 (stereo not given)	0.05	.	-1	.	.	.
c1ccc(C(c2ccccc2)N2CCN(c3nc4ccccc4n4cnnc34)CC2)cc1	-0.23	10	6.7*	-6	3	-3
Cc1ccnc(NC(=O)COc2ccc3oc4c(c3c2)CCCC4)c1	-0.78	-57	5.2*	.	-13	13
COc1ccc(C(=O)c2sc3nc(-c4ccccc4)ccc3c2N)cc1	-0.63	.	-1	.	.	.
O=C1NC(=Nc2ccc(Cl)cc2)SC1Cc1cc(Cl)ccc1Cl (stereo not given)	-1.5	.	6.9*	.	.	.
COC(=O)[C@@H]1C(c2c(OC)cc(OC)cc2OC)=NO[C@H]1C(=O)OC	0.74	.	-2	.	.	.
COc1cccc(CSc2nc3ccccc3cc2C=O)c1	-1.8	72*	-6	.	43*	-43
CCCCOC(=O)c1ccc(NC(=S)NC(=O)c2c(Br)c(C)nn2C)cc1	-0.2	.	-2	.	.	.
O=C(/C=C/NNC(=O)c1cccc(Br)c1)c1cccc(Br)c1	0.49	32	-2	-15	-8	-11
COc1ccc(CNC(=O)Cn2nc(C(F)(F)F)c3c2CCC3)cc1	0.5	94*	-1	-1	35*	-35
O=C(O)c1cccc(S(=O)(=O)NCC2CCCO2)c1 (stereo not given)	-0.04	90*	-1	-3	93*	-93
O=C(COc1ccccc1)Nc1ccccc1N1CCN(c2ccccc2)CC1	-0.48	0	-2	.	-42	42*
Brc1ccccc1-c1nnc2sc(Cc3ccccc3)nn12	-1.7	-20	0	0	-59	59*
CCN1CC(c2ccccc2)C(c2ccc(Cl)cc2)=N1 (stereo not given)	-0.51	.	-3	.	.	.
CC(C)(C)c1ccc(C(=O)N2CCC(C(=O)NCc3ccncc3)CC2)cc1	0.5	94*	-1	3	100*	-100
CCC(=O)Nc1ccccc1C(=O)C(=O)Nc1ccccc1	0.77	.	-1	.	.	.
COc1ccc2c(c1)-c1c(ssc1=S)C(C)(C)N2	-0.52	94*	-1	2	20	-20
COc1cc(C2/C(=C(/O)c3ccc(OCC(C)C)cc3)C(=O)C(=O)N2CCN(C)C)ccc1O (stereo not given)	2.3	-97	-1	21	-41	41*
CCOc1cc(C2C(C(=O)c3ccc(C)o3)=C(O)C(=O)N2CCc2ccccc2)ccc1O (stereo not given)	0.03	-27	-2	3	47*	-47

Bioassay records: PubChem, several laboratories
